Prx2 Sm inh = Schistosoma mansoni Prx2 inhibition; AID 448; S. mansoni Prx2 activity coupled to TGR/GSH (TGR is thioredoxin glutathione reductase), NADPH fluorescence loss, qHTS; actives 0.07% (n = 65,000); Potency, µM
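Prx2 inhibition was measured as reduced NADPH consumption when electrons flowed from NADPH through TGR and glutathione to Prx2 and H2O2. Plates were read kinetically over 8 min; enzyme reagents were held at 4 deg C during dispensing.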
Anthrax LT inh = inhibitors of anthrax lethal toxin internalization | Cells, anthrax lethal toxin internalization, FRET ratio (460/530) | Potency, µM (top dose mostly 40 µM), hits mostly inhibitors | actives 0.67% (n = 70,000); note: nearly all actives have a fitted effect of over 50% in size
AmpC nodet inh = AmpC beta-lactamase inhibition, detergent-free assay; Potency, µM (titrated, usually from 28.7 µM); AID 585; actives 1.8% (n = 71,000); AmpC nitrocefin hydrolysis, absorbance 480 nm, no detergent
Target sequence (P00811 whole entry, looked up): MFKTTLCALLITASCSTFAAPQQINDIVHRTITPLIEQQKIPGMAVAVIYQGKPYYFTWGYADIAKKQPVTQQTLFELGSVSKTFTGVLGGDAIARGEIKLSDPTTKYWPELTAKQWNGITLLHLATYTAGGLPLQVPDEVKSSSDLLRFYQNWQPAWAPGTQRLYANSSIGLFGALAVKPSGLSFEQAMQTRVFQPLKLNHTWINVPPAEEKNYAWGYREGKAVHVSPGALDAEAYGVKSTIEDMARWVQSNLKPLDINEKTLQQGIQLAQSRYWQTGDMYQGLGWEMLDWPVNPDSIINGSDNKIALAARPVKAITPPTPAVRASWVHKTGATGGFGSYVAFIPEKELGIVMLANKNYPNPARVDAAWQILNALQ
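AmpC in 20 mM phosphate buffer pH 7.0 was preincubated 15 min at room temperature with compounds. Nitrocefin (800 uM stock) was then added and hydrolysis followed at 480 nm every 20 s for 4 min.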
AmpC det inh = AmpC beta-lactamase inhibition, detergent assay | P00811 | purified AmpC, nitrocefin hydrolysis with detergent | Potency, µM (series often up to 28.7 µM) | actives 0.09% (n = 71,000); active = well fitted curve in the direction sought with a large enough effect; inconclusive = small, poorly fitted or top-dose-only effect
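E. coli AmpC (5.3 nM) in 20 mM phosphate pH 7.0 with 0.01% Triton X-100, preincubated 15 min RT with compound; nitrocefin (2 uL of 800 uM stock) hydrolysis followed by 480 nm absorbance every 20 s over 4 min.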
Of the large screens only hits and unclear results are named; the others gave an inactive call; [ ] = another dose, or the depositor's remark. In the library only some 2.4% were active in any assay of this set; here they are far more common. Unless noted, calls come from the whole dose curve.

CC1CCCCN1c1nnc(N)s1 (stereo not drawn)	none
Cc1sc2ncnc(Sc3nnnn3-c3ccccc3)c2c1C	none
Nc1nc(-c2ccco2)nc(N2CCCCC2)n1	none
O=C1c2ccccc2C(=O)N1C[C@]1(C(=O)O)NCCS1(=O)=O	none
CCCC1C(c2ccco2)NC(c2ccco2)CC1(C)O (stereo not drawn)	Anthrax LT inh 10µM
CCOC(=O)c1c(-c2ccc(C)o2)csc1NC(=O)CSc1nnnn1-c1ccccc1	Anthrax LT inh inconclusive, AmpC nodet inh 13µM
CC1CCC(NC(=O)c2cc3c(=O)n(C)c4ccccc4c3n2C)CC1 (stereo not drawn)	AmpC nodet inh 4µM[single pt active]
COc1ccc(S(=O)(=O)Cc2ccc(C(=O)NCc3ccco3)o2)cc1	AmpC nodet inh 4µM[single pt active]
O=c1[nH]c(CN2CCc3ccccc32)nc2scc(-c3cccs3)c12	Anthrax LT inh inconclusive, AmpC nodet inh 0.79µM
COc1cccc(C2=NOC(C(=O)Nc3cc(C)nn3-c3ccccc3)C2)c1OC (stereo not drawn)	Anthrax LT inh inconclusive, AmpC nodet inh 3.98µM[single pt active]
O=C1CC(c2ccc(S(=O)(=O)NC3CC3)cc2)CN1 (stereo not drawn)	AmpC nodet inh 3.98µM[single pt active]
Cc1cnc(CNc2ncnc3ccc(-c4ccccc4C(F)(F)F)cc23)cn1	none
Cc1ccc(OCc2nc(-c3ccccc3)no2)c(C)c1	Anthrax LT inh inconclusive (no result: Prx2 Sm inh)
C/C(CCC(=O)OC[C@@H]1O[C@H](C#Cc2ccccc2)C=C[C@@H]1Oc1ccc(C)cc1)=N/O[C@@H](C)c1cn([C@H]2COC[C@H]2O)nn1	none (no result: Prx2 Sm inh, AmpC nodet inh, AmpC det inh)
O=C(Nc1ccc2c(c1)OCCO2)C1CCCN(S(=O)(=O)c2cccnc2)C1 (stereo not drawn)	Anthrax LT inh inconclusive, AmpC nodet inh 3.98µM[single pt active]
C[N+]1(C)CCO[C@](O)(c2ccccc2)C1	Anthrax LT inh inconclusive
O=C(CSc1nnc(-c2cccnc2)n1Cc1ccco1)N1c2ccccc2Sc2ccccc21	Anthrax LT inh 15.8µM
CC(=O)[C@]1(O)CC[C@@H]2[C@H]3C[C@@H](C)C4=CC(=O)CC[C@@]4(C)[C@H]3[C@@H](O)C[C@]21C	none (no result: Prx2 Sm inh)
CC(C)c1ccc(Cn2ccc3c4c(N)nc(NC5CC5)nc4ccc32)cc1	Anthrax LT inh 25µM
COc1ccccc1N1CCN(c2cc(=O)n(-c3ccc(Br)cc3)c(=O)[nH]2)CC1	AmpC nodet inh 15.8µM[single pt active]
CCOC(=O)/C(C(C)=O)=C1\OC(=O)c2ccccc21	AmpC nodet inh 12.6µM, AmpC det inh 7.94µM
NC(=O)c1cc(-c2ccccc2)nc(N2CCOCC2)n1	AmpC nodet inh inconclusive (no result: Prx2 Sm inh)
Brc1ccc(Oc2ccc(Br)cc2Br)c(Br)c1	Anthrax LT inh inconclusive, AmpC nodet inh 13µM (no result: Prx2 Sm inh)
CC(=O)[C@@H](C)CCO[C@@]1(C)OCC[C@@H]1C	none
Cc1cc(=O)oc2c1ccc1oc(/C(=N/O)c3ccccc3)c(C)c12	Anthrax LT inh 10µM (no result: Prx2 Sm inh)
CN(Cc1ccccc1)C(=O)CCS(=O)(=O)c1ccc2c(c1)n(C)c(=O)c(=O)n2C	Anthrax LT inh inconclusive, AmpC nodet inh 4µM[single pt active]
Cc1nn(Cc2nc(-c3cccs3)no2)c(C)c1Br	AmpC nodet inh 2.5µM[single pt active]
COCCNS(=O)(=O)c1ccc(C2CNC(=O)C2)cc1 (stereo not drawn)	AmpC nodet inh 4µM[single pt active]
CCCN(c1ccc(C(C)C)cc1)S(=O)(=O)c1c(C)noc1C	none
CC(C)(C)C(=O)COC(=O)c1cccc(NC(=O)c2ccco2)c1	none
CSCC[C@@H]1NC(=O)C/C=C\[C@@H](C)COC(=O)[C@@H](CCSC)NC(=O)C/C=C\[C@@H](C)COC1=O	none (no result: Prx2 Sm inh, AmpC nodet inh, AmpC det inh)
Cc1ccc(S(=O)(=O)NCc2ccncc2)cc1	none
C=CCn1c(SCn2nnc3ccccc3c2=O)nc2scc(-c3cccs3)c2c1=O	none
Cc1ccc(S(=O)(=O)N(CC(O)CN2CCCCC2)c2ccccc2)cc1 (stereo not drawn)	AmpC nodet inh 4µM[single pt active]
Cc1csc2nc(CSc3nc4ccccc4o3)c(Br)n12	Anthrax LT inh 13µM
COc1ccc(C2CC(=O)c3cnc(NC(=O)c4ccccc4)nc3C2)cc1OC (stereo not drawn)	AmpC nodet inh 3.98µM[single pt active]
O=S(=O)(O)CCCc1cccc2ccccc12	none
CCSc1nnc(NC(=O)c2ccc(Br)s2)s1	AmpC nodet inh 10µM (no result: Anthrax LT inh)
Cc1cccc(C)c1OCC(O)Cn1ccnc1C (stereo not drawn)	AmpC nodet inh 3.98µM[single pt active]
O=C(CSc1nc2ccccc2s1)c1sc2sc3ccccc3[n+]2c1O	Anthrax LT inh inconclusive, AmpC nodet inh 4µM[single pt active]
COc1cccc(Cn2nnc(C(=O)NCc3ccccc3Cl)c2N)c1	Anthrax LT inh inconclusive, AmpC nodet inh 3.98µM[single pt active] (no result: Prx2 Sm inh)
COC(=O)Cc1ccc(NC(=O)c2ccc(Br)o2)cc1	none
O=C(CSC1=NCCN1)c1ccccc1	Anthrax LT inh inconclusive
O=C(c1ccc(CSCc2ccccc2F)o1)N1CCN(c2ccc(N3CCOCC3)nn2)CC1	Anthrax LT inh 7.9µM
O=C(Nc1nc(-c2cccs2)c(-c2ccccc2)s1)c1ccco1	Anthrax LT inh 13µM
CC1CCCCN1CCNC(=O)c1cnn2ccccc12 (stereo not drawn)	AmpC nodet inh 3.2µM[single pt active] (no result: Prx2 Sm inh)
Nc1ncnc2c1ncn2[C@@H]1O[C@@H](CO)[C@H](O)[C@@H]1O	Anthrax LT inh inconclusive
O=C(Nc1nccs1)C1CCN(S(=O)(=O)c2cccnc2)CC1	none
CCOC(=O)c1cnc2c(C(F)(F)F)cccc2c1N1CCOCC1	none
O=C(NC1CCCc2ccccc21)C1CCC(CNc2c(N3CCOCC3)c(=O)c2=O)CC1 (stereo not drawn)	Anthrax LT inh inconclusive, AmpC nodet inh 3.2µM[single pt active]
O=C(CCl)c1ccccc1	Anthrax LT inh 12.6µM (no result: Prx2 Sm inh)
Cc1noc(C)c1S(=O)(=O)N1CCCC(C(=O)Nc2ccc(Cl)cn2)C1 (stereo not drawn)	none
C[C@@H](N=C(N)N)C(=O)O	none
O=C(C1CC(c2ccc(F)cc2)=NO1)N1CCc2ccccc2C1 (stereo not drawn)	Anthrax LT inh inconclusive, AmpC nodet inh 4µM[single pt active]
CN[C@@H](c1ccncc1)[C@@H](NC)c1ccncc1	none
Cn1c(C(=O)NCCN2CCOCC2)cc2c(=O)n(C)c3ccccc3c21	none
CCc1ccccc1S(=O)(=O)Cc1ccc(C(=O)NC(C)C)o1	none
CC(C)(C)NC(=O)c1cccc(NC(=O)c2ccc(NC(=O)c3ccco3)cc2)c1	Anthrax LT inh inconclusive
CC[C@@H]1CN2CCc3cc(OC)c(OC)cc3[C@H]2C[C@@H]1C[C@H]1NCCc2cc(OC)c(OC)cc21	Anthrax LT inh 0.02µM (no result: AmpC nodet inh, AmpC det inh)
O=C(Nc1cccc(-c2cn3cccnc3n2)c1)c1ccc(Br)o1	none
Oc1ccccc1-c1cc(-c2ccc3c(c2)OCCO3)n[nH]1	Anthrax LT inh 20µM
COc1cc(-c2nc(-c3cccc(C)c3)no2)cc(OC)c1OC	Anthrax LT inh inconclusive (no result: Prx2 Sm inh)
C/C(=N/Nc1nc(C)cc(=O)[nH]1)C(=O)O	none
O=C(NCCC1=CCCCC1)C1CCCN(S(=O)(=O)c2cccc3cccnc23)C1 (stereo not drawn)	none
